The assay is described as follows: qHTS Assay for Inhibitors of Hepatitis C Virus (HCV): Confirmation Assay for Cherry-picked Compounds. The conditions noted are these: Potency: inhibition. The source says: Hepatitis C virus (HCV) infects about 200 million people in the world. Many infected people progress to chronic liver disease including cirrhosis with a risk of developing liver cancer. To date, there is no effective vaccine for hepatitis C. Current therapy based on interferon is only effective in about half of the patients and is associated with significant adverse effects. The fraction of people with HCV who can complete a successful treatment is estimated to be no more than 10 percent. Recent development of direct-acting antivirals against HCV, such as protease and polymerase inhibitors, is promising but still requires combination with peginterferon and ribavirin for maximal efficacy. In addition, these agents are associated with high rate of resistance and many have significant side effects. Due to the lack of a culture system for infectious HCV, the search for new HCV drugs has been greatly hampered. […] High-throughput screening (HTS) with an infectious HCV system would cover the complete spectrum of potentially druggable targets in all stages of HCV lifecycle, and would have more biological relevance than other cell-based assays. […]
Cells were plated in a 1536-wel tissue culture grade plates at a final concentration of 1,000 cells/well (3 uL volume). […] The luciferase activity was read for 15 sec using the PerkinElmenr ViewLux plate reader.
On the technique in general: qHTS replaces the single test concentration by a dilution series.

The other results are listed elsewhere or left out. Entries that show only a call come without a potency. Records with an inconclusive call do not appear. The source made the active and inactive calls. The call rests on the fitted dose curve; in most records, active means well fitted inhibition curve with a large enough effect; inconclusive means small, poorly fitted or top-dose-only effect; inactive means no such curve, though single readings can be large or run the other way.
Further: nearly all actives have a fitted effect of over 80% in size.

Regarding `CC1=CC(=Cc2sc3ccccc3[n+]2C)C=C(C)O1`, the Potency was 4.99 µM (active).

On to `CC[N+]1(C)CCCC(OC(=O)C(O)(c2ccccc2)c2ccccc2)C1` (configuration not stated), for which the Potency result is “inactive”.

(Values after PubChem BioAssay AID720575 (National Center for Advancing Translational Sciences (NCATS), 2013).)
